In the first test the test system is LXRb:RXRa (NR concentration 270 nM, RXRa partner concentration 90 nM). Put plainly: PBM binding z-score (relative to random genomic background probes); higher = stronger binding; sequences stand for … in GC…GCGATTGACAGCGTAGAATGAAGG
Put shortly: (§1)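 Regression normalization was applied to scanned fluorescence from custom Agilent 4×180K protein-binding microarrays. Before scanning, arrays were incubated 1 h with ligand-free nuclear receptor dimers, and binding was detected with antibodies against each partner (one per run). Binding z-scores use the random background probes as reference.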
As for TCTTGTAGATTAGCAGGTTAAGAAAGCTGGCCAA, the PBM binding z-score worked out at 0.57.
On the same count and under the same terms, with CGAACTAGGTCAGAACAGGACAGTGAAGGATGAT the figure was 0.189.
Take CCTACTGGCCCAAAGGTCATTGATTCCAATGCTC: the PBM binding z-score was found to be 4.8.
The sequence CGAACCAGGGCATGAGTTGATAGCAAATGCCGAT registered a PBM binding z-score of -0.304.
On the same count and under the same terms, with TTCCCAAGGTGAAAGGTCGTTGATGCACGCCTTG the figure was 2.97; with CCTGCTACGTCATGGTCAGCTAATCTACAGTATG, -0.505.
Sequence TCGAGTAGGTTACCAATGAGGCATTCAGCTTTCT came in with a PBM binding z-score of 0.0718.
The same measure, in the same setting: with AGTCAAAGTTCATCTAGGTAACGTACGATATGCT the figure was 3.91; with TCTAGGTGGTCACGGAGGTCACACACGACGGGTA, 3.28.
Consider ACTAGCAGGCCAAGGGTCACCCAAGATTAGTCCG, for which the PBM binding z-score came out at 2.76.
GATACAGTGTCAGCTAGAGGCCAGAGTATGGAAA displayed a PBM binding z-score of -0.763.
The same measure, in the same setting: the same measure for CCTTCTGGGCCATCAGGTCATTGATATCAACGTT: 1.44.
In turn, TCTTGTAGATAAACAGGAGGTTAAGAAAGATCGA displayed a PBM binding z-score of 1.01.
On to CCTACTGGGCCAAGGGTCATTGATTCCAATGCTC, for which the PBM binding z-score amounted to 2.63.
GCTTGGAGATCAAGGTTAAGAAAGACTAAGCTAA: the PBM binding z-score was found to be 0.686.
The sequence ATCTCTAGGTAAGACTCAGTTCAGCGAAGAACGC came in with a PBM binding z-score of 0.111.
Regarding TCTAGTTTGTCACGGAGGTCACACACGACGGGTA, the PBM binding z-score was found to be 3.26.
On the same count and under the same terms, the same measure for TCTGGTAGATCAAGCAGGTTAAGAAAGCCTGAGT: 0.00998; for TTACCAAGGTGAGCTGAGGCCGTTGATCCAACTC: -0.569; for TCTTGTAGCTCAATAGAGGTTAAGAAAGTGCGCT: 1.49.
For ATCTCTAGGGAACCAAGTTCAGTGAATGCCGAAC, the PBM binding z-score was 0.284.
In the case of TCTATTAGTTGAAGGACAACCGACGAGTCCGTTT, the PBM binding z-score was 0.67.
In the case of ACTAGCAGGCCAAGTTGGGGTCACTCAAACAAAG, the PBM binding z-score is 4.07.
TTACCAATGTGAGCTGAGGTCGTTGATCCAACTC registered a PBM binding z-score of 0.408.
For the sequence TCATATAGGTAATACAGGTGAAAATCGGCATCTA, the PBM binding z-score is 1.27.
Take TCTGCTAGGTCTGTTGGTCAGCTAACGAGCTGCC: the PBM binding z-score is -0.715.
Same read-out and setting: the same measure for TCTAGTTGGTCACGGAGGTCAAACACGACGGGTA: 4.25.
Consider TCATTTAGGTAAAAGGTGAAAGTCGGTGTGGTAA, for which the PBM binding z-score was 1.95.
On to CGTCCAAGGTCAGAGAGGGCAGTGAATGCCGAGT, for which the PBM binding z-score amounted to 2.71.
In the case of AATACAGGGTCACTAGGCCAGACTAGGTACGAAT, the PBM binding z-score is 3.8.
Take ACTTACGGGCCAACGAGGTTATAGCACGCGTATA: the PBM binding z-score was 0.645.
Turning to CACCCTAGGTCAGGGCCAGTATAGGAGGAACGTT, the PBM binding z-score came to 1.2.
In the case of CGAACTAGGTCGTTGACAGGACAGTGAATAGTAA, the PBM binding z-score turned out to be 0.171.
Same read-out and setting: the same measure for TCGAGTAGGTTACCAAAGGGGCATTCAGCTTTCT: 1.61; for TCTTGTAGACCAGCAGGTTAAGAAAGCTGGCCAA: 0.0973; for CCTATTAGTTGACCATAAGGGCAGCCGAAGCTCG: 0.218.
Consider CATACATGGTCAGCTAGGCCAGAGTAGGGACGGC, for which the PBM binding z-score is -0.962.
As for TCTTGTAGATCAATAGAGTTTAAGAAAGTGCGCT, the PBM binding z-score was 0.0999.
Sequence AGAATGAGGTTATACGTAGATAAGGGAAGAAAGT yielded a PBM binding z-score of 1.56.

A further test relates to LXRb homodimer (NR concentration 270 nM). The test is described as above. Put shortly: as §1
TCTTGTAGATTAGCAGGTTAAGAAAGCTGGCCAA gave a PBM binding z-score of -0.424.
Consider CGAACTAGGTCAGAACAGGACAGTGAAGGATGAT, for which the PBM binding z-score was -0.174.
Regarding CCTACTGGCCCAAAGGTCATTGATTCCAATGCTC, the PBM binding z-score worked out at 1.23.
As for CGAACCAGGGCATGAGTTGATAGCAAATGCCGAT, the PBM binding z-score is -1.08.
The sequence TTCCCAAGGTGAAAGGTCGTTGATGCACGCCTTG registered a PBM binding z-score of -0.253.
Sequence CCTGCTACGTCATGGTCAGCTAATCTACAGTATG showed a PBM binding z-score of -0.327.
Sequence TCGAGTAGGTTACCAATGAGGCATTCAGCTTTCT returned a PBM binding z-score of -1.38.
AGTCAAAGTTCATCTAGGTAACGTACGATATGCT: the PBM binding z-score was 1.59.
Sequence TCTAGGTGGTCACGGAGGTCACACACGACGGGTA had a PBM binding z-score of 0.0895.
In the case of ACTAGCAGGCCAAGGGTCACCCAAGATTAGTCCG, the PBM binding z-score is -0.624.
GATACAGTGTCAGCTAGAGGCCAGAGTATGGAAA registered a PBM binding z-score of -0.98.
On to CCTTCTGGGCCATCAGGTCATTGATATCAACGTT, for which the PBM binding z-score worked out at 0.0435.
With TCTTGTAGATAAACAGGAGGTTAAGAAAGATCGA, the PBM binding z-score was -0.398.
With CCTACTGGGCCAAGGGTCATTGATTCCAATGCTC, the PBM binding z-score is -0.578.
GCTTGGAGATCAAGGTTAAGAAAGACTAAGCTAA returned a PBM binding z-score of -1.08.
ATCTCTAGGTAAGACTCAGTTCAGCGAAGAACGC registered a PBM binding z-score of 0.684.
As to TCTAGTTTGTCACGGAGGTCACACACGACGGGTA, the PBM binding z-score was found to be 1.43.
In turn, TCTGGTAGATCAAGCAGGTTAAGAAAGCCTGAGT displayed a PBM binding z-score of -1.25.
On to TTACCAAGGTGAGCTGAGGCCGTTGATCCAACTC, for which the PBM binding z-score was -1.39.
Regarding TCTTGTAGCTCAATAGAGGTTAAGAAAGTGCGCT, the PBM binding z-score was -0.618.
Same read-out and setting: the same measure for ATCTCTAGGGAACCAAGTTCAGTGAATGCCGAAC: 0.239; for TCTATTAGTTGAAGGACAACCGACGAGTCCGTTT: 0.653; for ACTAGCAGGCCAAGTTGGGGTCACTCAAACAAAG: -0.00108.
Turning to TTACCAATGTGAGCTGAGGTCGTTGATCCAACTC, the PBM binding z-score was -0.727.
TCATATAGGTAATACAGGTGAAAATCGGCATCTA had a PBM binding z-score of 0.421.
For the sequence TCTGCTAGGTCTGTTGGTCAGCTAACGAGCTGCC, the PBM binding z-score was determined as 0.485.
Consider TCTAGTTGGTCACGGAGGTCAAACACGACGGGTA, for which the PBM binding z-score stood at 1.38.
Still for that read-out and setting: with TCATTTAGGTAAAAGGTGAAAGTCGGTGTGGTAA the figure was 0.881; with CGTCCAAGGTCAGAGAGGGCAGTGAATGCCGAGT, -0.0412; with AATACAGGGTCACTAGGCCAGACTAGGTACGAAT, 0.693.
The sequence ACTTACGGGCCAACGAGGTTATAGCACGCGTATA had a PBM binding z-score of -0.0337.
On to CACCCTAGGTCAGGGCCAGTATAGGAGGAACGTT, for which the PBM binding z-score was -0.00593.
In turn, CGAACTAGGTCGTTGACAGGACAGTGAATAGTAA showed a PBM binding z-score of -0.626.
As for TCGAGTAGGTTACCAAAGGGGCATTCAGCTTTCT, the PBM binding z-score is -0.557.
TCTTGTAGACCAGCAGGTTAAGAAAGCTGGCCAA came in with a PBM binding z-score of -0.717.
As to CCTATTAGTTGACCATAAGGGCAGCCGAAGCTCG, the PBM binding z-score worked out at 0.392.
As to CATACATGGTCAGCTAGGCCAGAGTAGGGACGGC, the PBM binding z-score was -0.25.
On the same count and under the same terms, with TCTTGTAGATCAATAGAGTTTAAGAAAGTGCGCT the figure was -0.184; with AGAATGAGGTTATACGTAGATAAGGGAAGAAAGT, 0.00672.

The values above are taken from the supplement of paper PMC6555819.
